Laboratory results from PubChem BioAssay AID1159580 (chemical genetic matrix, 2015).
The whole screen tested about 5,500 compounds, of which about 2,000 (36%) were called active. Roughly 18% stayed inconclusive and do not appear here. Cut-off read from the data, not from the text of the source: active = normalized growth mostly below about 0.91 (no sharp cut-off); inconclusive = no clear call, values can overlap the other calls; inactive = mostly above about 0.92. The list shows a part of the results.

Assay: chemical genetic growth profiling, strain panel (AID 1159580);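 note: tested at 20 µM; growth read once vehicle control cultures reached saturation at 30 °C; 1 = growth at the plate median or of vehicle wells; lower values mean less growth of the strain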
Conditions: growth OD
[1] = S. cerevisiae deletion strains, locus YAL040C, strain CLN3, active compounds read low
[2] = S. cerevisiae deletion strains, locus YCL061C, strain MRC1 (second series), active compounds read low
[3] = S. cerevisiae deletion strains, locus YDR150W, strain NUM1, active compounds read low
[4] = S. cerevisiae deletion strains, locus YER002W, strain NOP16, active compounds read low
[5] = S. cerevisiae deletion strains, locus YGR078C, strain PAC10, active compounds read low
[6] = S. cerevisiae deletion strains, locus YMR263W, strain SAP30, active compounds read low
[7] = S. cerevisiae deletion strains, locus YNL153C, strain GIM3, active compounds read low
[8] = S. cerevisiae deletion strains, locus YNL175C, strain NOP13, active compounds read low
[9] = S. cerevisiae deletion strains, locus YNL197C, strain WHI3, active compounds read low
[10] = S. cerevisiae deletion strains, locus YNL224C, strain SQS1, active compounds read low
[11] = S. cerevisiae deletion strains, locus YNL322C, strain KRE1, active compounds read low
[12] = S. cerevisiae deletion strains, locus YOR083W, strain WHI5 (second series), active compounds read low
[13] = S. cerevisiae deletion strains, locus YMR307W, strain GAS1, active compounds read low
[14] = S. cerevisiae deletion strains, locus YNL128W, strain TEP1, active compounds read low
[15] = S. cerevisiae deletion strains, locus YPL241C, strain CIN2, active compounds read low

Measured: normalized growth

OC(CN1CCN(c2cccc(Cl)c2)CC1)C(c1ccccc1)c1ccccc1 (stereo not given)
inactive: [1] 0.979 | [2] 0.986 | [3] 0.985 | [5] 1.01 | [6] 0.997 | [7] 0.992 | [8] 1.09 | [9] 0.992 | [10] 1.01 | [11] 0.97
active: [4] 1.19 [resistant] | [12] 1.17 [resistant]

Clc1cccc(N2CCNCC2)c1
inactive: [1] 0.974 | [2] 0.983 | [4] 0.981 | [5] 0.996 | [13] 0.991 | [14] 0.981 | [7] 0.985 | [8] 0.97 | [9] 0.979 | [10] 0.984 | [11] 0.996 | [12] 0.962 | [15] 0.982

CCOC(=O)N=Nc1c(O)[nH]c2ccc(F)cc12
inactive: S. cerevisiae deletion strains, locus YAL013W, strain DEP1, active compounds read low 1.01 | S. cerevisiae deletion strains, locus YBR229C, strain ROT2, active compounds read low 1.01 | S. cerevisiae deletion strains, locus YDL101C, strain DUN1, active compounds read low 1.01 | [3] 1 | S. cerevisiae deletion strains, locus YEL061C, strain CIN8, active compounds read low 1.02 | [5] 1 | S. cerevisiae deletion strains, locus YGR229C, strain SMI1, active compounds read low 1 | S. cerevisiae deletion strains, locus YHR030C, strain SLT2, active compounds read low 1.06 | S. cerevisiae deletion strains, locus YHR087W, strain rtc3, active compounds read low 1.03 | S. cerevisiae deletion strains, locus YJR043C, strain POL32, active compounds read low 1 | S. cerevisiae deletion strains, locus YJR075W, strain HOC1, active compounds read low 1.02 | S. cerevisiae deletion strains, locus YKL190W, strain CNB1, active compounds read low 1.01 | S. cerevisiae deletion strains, locus YLR039C, strain RIC1, active compounds read low 1.02 | S. cerevisiae deletion strains, locus YLR058C, strain SHM2 (second series), active compounds read low 0.997 | S. cerevisiae deletion strains, locus YLR085C, strain ARP6, active compounds read low 1.01 | S. cerevisiae deletion strains, locus YLR262C, strain YPT6, active compounds read low 1.01 | S. cerevisiae deletion strains, locus YML094W, strain GIM5, active compounds read low 1.05 | S. cerevisiae deletion strains, locus YMR219W, strain ESC1, active compounds read low 0.999 | [6] 0.976 | [13] 0.933 | [14] 1.02 | [7] 1 | S. cerevisiae deletion strains, locus YNL298W, strain CLA4 (second series), active compounds read low 0.998 | [11] 1.02 | S. cerevisiae deletion strains, locus YNR030W, strain Alg12, active compounds read low 1.01 | S. cerevisiae deletion strains, locus YOL006C, strain TOP1, active compounds read low 1.03 | S. cerevisiae deletion strains, locus YPL055C, strain LGE1, active compounds read low 1.04 | [15] 0.889 | S. cerevisiae deletion strains, locus YPR135W, strain CTF4, active compounds read low 1.08 | S. cerevisiae strains, strain wild type, active compounds read low 1
